Laboratory results from PubChem BioAssay (NCI).
Values joined by “and” are separate entries in the source; they are usually repeats but may differ in a detail not shown here. Equal entries are not always repeated. This is part of a sample that, as a whole, favours compounds with a hit. Of some 79,000 tested, about 15% had one in any assay. Active and inactive are the calls of the source. No stated cut-off is given here; in the data, active means growth inhibition above about 70%; inactive means the rest.

Experiment: NCI Yeast Anticancer Drug Screen. Data for the rad50 strain (AID 155);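 further: 0% = growth of vehicle-only cultures of the same strain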
Conditions: S. cerevisiae rad50 strain growth inhibition, stronger effect = higher value; at 50.0 µM unless noted
In short: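 A DNA repair-deficient yeast mutant serves as the test organism; compound-induced growth inhibition is calculated against vehicle-treated cells.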

Structure (SMILES) | growth inhibition
Cn1c([N+](=O)[O-])cnc1CSc1nc(-c2ccccc2)no1 | 17.9% (inactive)
CCOc1nc(=O)n(C2OC(CO)C(O)C2O)s1 (configuration not stated) | 26.4% (inactive)
O=C(c1ccccc1)C1(c2ccccc2)OC1(C(=O)c1ccccc1)c1ccccc1 (configuration not stated) | 15.4% (inactive)
FC(F)(F)COP1(OCC(F)(F)F)=NP(OCC(F)(F)F)(OCC(F)(F)F)=NP(OCC(F)(F)F)(OCC(F)(F)F)=N1 | -1.2% (inactive)
O=C(O)c1nc2cn1/C=C\C=NCC1=CN3C=CC=NC3(C(=O)O)N1C2 (configuration not stated) | -14.6% (inactive)
CCC(=O)C(C)=O | 16.9% (inactive)
CCN(CC)C(=O)c1cc(OC)c(C(=O)N(CC)CC)cc1OC | -21.9% (inactive)
O=C(O)c1ccccc1SSc1ccccc1C(=O)O | 10.2% (inactive) and -7.05% (inactive)
CCCCCCCSCC(=O)OCC | -12.6% (inactive)
CCc1ccc(O)cc1O | -18.4% (inactive)
CCCCCCCCCCCCCCCCC(C#N)C(=O)O (configuration not stated) | -14.4% (inactive)
O=C1CCCC/C1=C/C=C/c1ccccc1 | 10.1% (inactive)
CC1(C)CC(=O)C(/C=N/C(=S)Nc2ccc(S(N)(=O)=O)cc2)=C(O)C1 | -41.5% (inactive)
CC(=O)OCC(OC(C)=O)C(OC(C)=O)C(OC(C)=O)C(OC(C)=O)C(=O)NC1CCc2ccccc2C1 (configuration not stated) | 24.8% (inactive)
O=c1[nH][nH]c(=O)c2c([N+](=O)[O-])cccc12 | -17.6% (inactive)
COc1ccccc1OC(=O)c1ccccc1 | -27.4% (inactive)
Cc1nc(N)c(N)c(=O)[nH]1 | -0.6% (inactive)
C=CCC(O)CCCCC (configuration not stated) | -0.4% (inactive)
OC1COC(OCc2ccccc2)C(O)C1O (configuration not stated) | -16.4% (inactive) and -2.85% (inactive)
COc1ccc(-c2cc(=O)c3c(O)c(O)c(OC)cc3o2)cc1O | -5.15% (inactive)
CCCCC(C(=O)O)N(C)C (configuration not stated) | -15.9% (inactive)
CCCCCCN(CCCCCC)CC(O)c1cc(-c2ccc(Cl)cc2)nc2c(Cl)cccc12 (configuration not stated) | -21.2% (inactive)

Experiment: NCI Yeast Anticancer Drug Screen. Data for the mec2-1 strain (AID 157)
Conditions: S. cerevisiae mec2-1 strain, stronger effect = higher value; at 50.0 µM unless noted
In short: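 Growth inhibition is read against vehicle-treated controls after compound exposure of the mec2-1 yeast strain, which is defective in DNA damage repair or cell cycle control.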

Structure (SMILES) | growth inhibition
O=c1[nH]c2[nH]c(=S)[nH]c(=O)c2[nH]1 | 0.85% (inactive)
CC(C)N(C(=O)c1ccccc1O)C(C)C | -7.65% (inactive)
[N-]=[N+]=NC1(N=[N+]=[N-])C(=O)Nc2ccccc2C1=O (configuration not stated) | 14.8% (inactive)
COc1ccc(N2CC[N+](c3ccc(N(C)C)cc3)=C2C2=[N+](c3ccc(N(C)C)cc3)CCN2c2ccc(OC)cc2)cc1 | -6.8% (inactive)
O=c1oc(-c2ccccc2CCl)nc2ccccc12 | -17.1% (inactive)
COC1OC(COC(=O)NCCCCC(=O)C(F)(F)F)C(O)C(O)C1O (configuration not stated) | 22.6% (inactive)
NC(CSCCB(O)O)C(=O)O (configuration not stated) | -15.2% (inactive)
Cc1ccc(C(=O)O)c(/C=C2\Cc3cc(C)cc(C)c3C2=O)c1 | 14.8% (inactive)
CC(CCO)CCCO (configuration not stated) | -11.8% (inactive)
Cc1ccc2sccc(=O)c2c1 | -2.1% (inactive)
[O-][N+](=Nc1ccc2c(c1)Cc1ccccc1-2)c1ccc2c(c1)Cc1ccccc1-2 | -20.2% (inactive)
FC(F)(F)c1ccc2ccc3ccc(Cl)cc3c2c1 | -24% (inactive)
O=C(NO)c1ccccc1 | -29.6% (inactive)
COC(=O)c1cc(C)n(C)c(=O)c1CN | 4.85% (inactive)
Cc1nc(-c2ccc(N=Cc3ccc(N4CCC5(CCCCC5)CC4)cc3)cc2)cs1 | -2.05% (inactive)
Cc1ccc(S(=O)(=O)NC(CCC(=O)N2CCOCC2)C(=O)O)cc1 (configuration not stated) | -4% (inactive)
O=C(Oc1ccc(Cl)cc1)c1ccc([N+](=O)[O-])cc1 | 26.1% (inactive)
O=[N+]([O-])c1ccc(N(CCO)CCO)cc1 | -12.8% (inactive)
Cn1c([N+](=O)[O-])cnc1CSc1nc(-c2ccccc2)no1 | 1.8% (inactive)
CCOc1nc(=O)n(C2OC(CO)C(O)C2O)s1 (configuration not stated) | -1.35% (inactive)
O=C(c1ccccc1)C1(c2ccccc2)OC1(C(=O)c1ccccc1)c1ccccc1 (configuration not stated) | -4.75% (inactive)
FC(F)(F)COP1(OCC(F)(F)F)=NP(OCC(F)(F)F)(OCC(F)(F)F)=NP(OCC(F)(F)F)(OCC(F)(F)F)=N1 | 14.3% (inactive)
O=C(O)c1nc2cn1/C=C\C=NCC1=CN3C=CC=NC3(C(=O)O)N1C2 (configuration not stated) | -2.95% (inactive)
CCC(=O)C(C)=O | 3.9% (inactive)
CCN(CC)C(=O)c1cc(OC)c(C(=O)N(CC)CC)cc1OC | -0.35% (inactive)
